Measured values from PubChem BioAssay.

The molecules below were run against Focal adhesion kinase 1 (Homo sapiens) (UniProt Q05397) (assay: PTK2 protein binding on printed compound slides – biochemical, small-molecule microarray, 635/667 nm fluorescence, BSA, DTT, primary screen (AID 1130;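 also: composite of spot emission at 667 nm and signal to noise over triplicate slides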)). Conditions: 635 nm fluorescence, higher = more signal.
Sequence of Focal adhesion kinase 1 (Homo sapiens) (Q05397 whole entry, looked up): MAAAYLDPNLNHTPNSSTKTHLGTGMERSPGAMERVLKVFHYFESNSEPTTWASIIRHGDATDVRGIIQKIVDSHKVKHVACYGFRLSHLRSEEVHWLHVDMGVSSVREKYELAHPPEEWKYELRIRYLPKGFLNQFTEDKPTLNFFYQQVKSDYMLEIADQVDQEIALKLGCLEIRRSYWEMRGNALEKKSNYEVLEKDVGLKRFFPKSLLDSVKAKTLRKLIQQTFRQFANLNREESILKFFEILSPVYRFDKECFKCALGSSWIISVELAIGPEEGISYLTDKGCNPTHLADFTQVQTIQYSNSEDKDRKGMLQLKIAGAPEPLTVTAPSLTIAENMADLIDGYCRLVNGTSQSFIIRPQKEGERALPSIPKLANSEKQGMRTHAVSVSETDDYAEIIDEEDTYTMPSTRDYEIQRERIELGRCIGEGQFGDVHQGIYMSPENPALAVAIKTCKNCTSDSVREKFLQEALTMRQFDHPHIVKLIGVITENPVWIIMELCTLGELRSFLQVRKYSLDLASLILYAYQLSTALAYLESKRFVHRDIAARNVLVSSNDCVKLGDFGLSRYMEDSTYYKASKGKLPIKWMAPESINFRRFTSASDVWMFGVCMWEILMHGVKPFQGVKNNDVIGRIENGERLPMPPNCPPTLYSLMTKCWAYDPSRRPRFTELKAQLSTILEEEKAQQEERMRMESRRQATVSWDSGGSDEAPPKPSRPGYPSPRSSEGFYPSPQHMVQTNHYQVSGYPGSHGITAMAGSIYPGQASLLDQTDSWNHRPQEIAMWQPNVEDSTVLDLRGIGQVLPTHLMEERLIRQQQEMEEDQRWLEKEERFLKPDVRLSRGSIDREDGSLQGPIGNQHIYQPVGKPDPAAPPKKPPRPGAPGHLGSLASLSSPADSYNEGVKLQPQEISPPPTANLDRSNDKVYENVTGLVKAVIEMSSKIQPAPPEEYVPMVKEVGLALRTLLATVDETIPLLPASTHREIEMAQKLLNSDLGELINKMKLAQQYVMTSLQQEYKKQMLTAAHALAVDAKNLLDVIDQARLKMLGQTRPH

| Compound | composite z-score |
| --- | --- |
| COCCOC(=O)N1C(=O)[C@@]2(c3ccccc31)[C@H](c1ccc(O)cc1)N1[C@H](c3ccccc3)[C@H](c3ccccc3)OC(=O)[C@H]1[C@@H]2C(=O)Nc1nc2ccccc2s1 | 0.475 |
| C=CCOC(=O)[C@H]1[C@@H]2C(=O)O[C@@H](c3ccccc3)[C@@H](c3ccccc3)N2[C@@H](c2ccc(OCCOC(=O)[C@H]3C[C@H]4C(=O)N[C@@H](CCCCN(C)C)C(=O)N4[C@H]3c3ccc(O)cc3)cc2)[C@]12C(=O)Nc1ccc(I)cc12 | 0.739 |
| NC(=O)[C@@H]1[C@H]2C(=O)O[C@H](c3ccccc3)[C@H](c3ccccc3)N2[C@H](c2ccc(O)cc2)[C@@]12C(=O)Nc1ccccc12 | 0.119 |
| CC(C)C[C@@H]1NC(=O)[C@H](C(C)C)NC(=O)[C@@]23C(=O)N[C@@H](Cc4ccccc4)C2[C@H](C)[C@@]2(C)O[C@H]2C3/C=C/CC/C=C/CNC1=O (stereo partly drawn) | 0.262 |
| COC(=O)C(CC#Cc1ccc2c(c1)[C@]1(C(=O)N2)[C@H](c2ccc(OCCO)cc2)N2[C@H](c3ccccc3)[C@H](c3ccccc3)OC(=O)[C@H]2[C@@H]1C(=O)Nc1nc2ccccc2s1)C(=O)OC | 0.633 |
| O=C1NC(=O)C2C1C=CC(C(O)c1cc(C(F)(F)F)cc(C(F)(F)F)c1)N2Nc1ccccn1 (stereo not drawn) | 0.187 |
| Cc1ccc(S[C@]2(C(=O)NCCCN(C)C)CC(=O)N(Cc3cc(C(F)(F)F)cc(C(F)(F)F)c3)[C@@H]2c2ccc(CO)cc2I)cc1 | -0.0785 |
| C=C(C(=O)CC[C@@H](OC(=O)c1cccnc1)c1ccccc1OCCO)C(C)C | -0.0995 |
